Results published in PubChem BioAssay (NCI).
The panel holds about 83,000 compounds, 20% with a hit somewhere; the sample as a whole holds those more often.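 Results are percent growth after 48 hours of single-concentration exposure. 100 means growth as in untreated cells, lower positive values show inhibition; negative values down to -100 show cell death.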 Active and inactive are the calls of the source. The calls were made as follows: active = growth percent below 10; inactive = the rest.

test system: HL-60(TB) leukemia; assay: NCI-60 one-dose screen, 48 h (100 = growth as untreated, 0 = no growth, -100 = all killed); conditions: 10 µM unless noted

Compound	growth
O=C(/C=C\c1ccccc1)N1c2ccccc2CC1c1c[nH]c2ccccc12 (stereo not given)	73.5% (inactive)
COc1cccc2cc(N(C)c3ncnc4ccccc34)ccc12	-29.1% (active)
NC(=O)C1(N2CCCCC2)CCN(CCCC(=O)c2ccc(F)cc2)CC1	9.84% (active)
C#Cc1cccc(NC(=O)Nc2cccc(N=C=S)c2)c1	98.7% [8.25 µM] (inactive)
COC(=O)c1c2c(c(C)[n+]([O-])c1C)C(=O)C=C(NCc1ccc(F)c(F)c1)C2=O	-24% (active)
COc1cc2c(-c3nc4cc(Cl)c(F)cc4s3)cc(=O)oc2c(C)c1OC	-56.2% (active)
Oc1c(Cl)cc(Cl)c2ccc(Cn3cc(-c4cccc(C(F)(F)F)c4)nn3)nc12	-18.9% (active)
C=C(C)[C@@H]1CC[C@]2(C(=O)O)CC[C@]3(C)[C@H](CC[C@@H]4[C@@]5(C)C[C@@H](CC#Cc6ccc(C(C)=O)s6)[C@H](O)C(C)(C)[C@@H]5CC[C@]43C)[C@@H]12	54% (inactive)
CCN1C(=S)N(CC)C2C1NC(=S)N2/N=C/C=C/c1ccccc1OC (stereo not given)	-46.4% (active)
CC(C)C1=NOC(=O)C1=Cc1cn(-c2ccccc2)nc1-c1ccc(F)cc1	-34.9% (active)
CC1CN(CCO)CC(C)O1 (stereo not given)	102% (inactive)
COc1ccc2c(c1)CC[C@@H]1[C@@H]2CC[C@]2(C)C3C(=CC(COC(C)=O)C4C(=O)N(c5ccc(Cl)cc5)C(=O)C43)C[C@@H]12 (stereo not given in full)	88.4% (inactive)
Cn1c([N+](=O)[O-])cnc1/C=C1\Oc2ccc(Br)cc2C1=O	-12% (active)
O=C(NCc1cccc(CNC(=O)Nc2nc3ccccc3[nH]2)c1)Nc1nc2ccccc2[nH]1	10.1% (inactive)
CN(C)CC(CN(C)C)C(O)c1ccccc1 (stereo not given)	99.8% (inactive)
COc1ccc(/C=C/C(=O)c2cc3c(N)c(C(=O)Nc4cccc5ccccc45)sc3nc2C)cc1	81.9% (inactive)
CC1(c2ccccc2)NC(=O)N(NC(=O)CSc2nc(-c3cccs3)nc3ccccc23)C1=O (stereo not given)	91.6% (inactive)
COc1ccc(-c2ccc(-c3ccc(C(=N)N)cn3)s2)cc1	-37.1% (active)
CN(C)CCCC1(c2ccc(F)cc2)OCc2cc(-c3csc4ccccc34)ccc21 (stereo not given)	-52.1% (active)
COc1ccc([N+](=O)[O-])c(S(=O)(=O)c2ccc(Cl)cc2)n1	38.2% (inactive)

Compound	growth
O=CNCCc1ccccc1	87.6% (inactive)
N#Cc1cccc(-c2nc3ccccn3c2NCCN2CCOCC2)c1	101% (inactive)
Brc1ccc(C2CC(c3cccc(Nc4ccncc4)c3)=NN2c2ccccc2)cc1 (stereo not given)	56.9% (inactive)
COc1cc(C(F)(F)F)ccc1-c1cc(-c2ccc(F)cc2)n[nH]1	115% (inactive)
c1ccc(-c2ccc3c(c2)C2(CCNCC2)CN3)cc1	93.7% (inactive)
CC1Cc2c(Cl)ncnc2N(C)c2ccc(O)cc21 (stereo not given)	91.4% (inactive)
Cc1onc(-c2ccccc2Cl)c1C(=O)Cl	104% (inactive)
CCOC(=O)c1nn(CC(O)c2ccccc2)c(NC(=O)Nc2cccc(F)c2)c1C (stereo not given)	108% (inactive)
COc1cc(C(=O)Nc2ccc(N(C)C)cc2)cc(OC)c1OC	95.8% (inactive)
Oc1ccc(Br)cc1Sc1cc(Br)ccc1O	27.9% (inactive)
[2H]C([2H])([2H])Oc1cc(F)ccc1/C=C/C(=O)/C=C(/C=C/c1ccc(F)cc1OC([2H])([2H])[2H])OB(F)F	11.6% (inactive)
OB(O)c1ccsc1-c1nc2ccc3[nH]ncc3c2c2c1CCCC2	52.2% (inactive)
O=[N+]([O-])c1cccc(-c2ncc(-c3ccc(Cl)cc3Cl)[nH]2)c1	70.1% (inactive)
COC(=O)C1=Nc2ccc(F)cc2/C1=C\c1sc(Nc2ccc(O)cc2)nc1O	54.8% (inactive)
CN(C)CCOc1nc2c3cc([N+](=O)[O-])ccc3nn2c2ccccc12	11.7% (inactive)
COc1cc(C2C3=C(COC3=O)Nc3c2ccc2c3CCCC2)cc2c1OCO2 (stereo not given)	-6.76% (active)
CCOC(=O)c1cn2ncnc(Oc3ccc(NC(=O)NC4CC4)c(Cl)c3)c2c1C	83.5% (inactive)
COc1cc(-c2csc(NC(=O)c3cc(F)cc(C(F)(F)F)c3)n2)cc(OC)c1OC	14% (inactive)
N#C/C(=C1C=C/C(=N/O)C(Br)=C/1)c1ccccc1	-20.5% (active)
O=C(Nc1ncc(Cc2cc(C(F)(F)F)ccc2Cl)s1)c1cccs1	30.6% (inactive)
